From PubChem BioAssay (NCATS) come the findings set out here.

A short description of assay [1]: Cell Viability - SK-N-SH (AID 435; calls by dose curve; note: potency is the fitted concentration of half-maximal effect). To be noted: SK-N-SH neuroblastoma cell viability qHTS. In a few lines:
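Luminescent ATP signal served as the viability read-out after 40 hours of compound treatment of human neuroblastoma SK-N-SH cells. Concentration-response data, scaled between DMSO and 100 uM tamoxifen, gave AC50 values by standard Hill modeling.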
In general terms: qHTS replaces the single test concentration by a dilution series.

Assay [2] in a line: Cell Viability - N2a (AID 540).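 Note: plate controls were DMSO alone for no effect and tamoxifen control for full effect; nearly all actives have a fitted effect of over 45% in size.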 The note with it: N2a mouse neuroblastoma cell viability; activity change, negative = cytotoxicity: at 92.2 µM (top of the series). The method, boiled down:
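N2a mouse neuroblastoma, 1500 cells/well, 5 hr settle; compound 40 hr, 37 °C; CellTiter-Glo 20 min RT; luminescence; Hill-fit AC50.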

Assay [3] is described as follows: Cell Viability - H-4-II-E (AID 543). Note: % is set by controls: 0 for no effect and ±100 for the full control effect; nearly all actives have a fitted effect of over 35% in size. The note with it: H-4-II-E rat hepatoma viability; series mostly up to 92.2 µM. In a few lines: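 qHTS, rat hepatoma H-4-II-E, 1500 cells/well; 40 hr compound exposure, 37 °C; CellTiter-Glo ATP luminescence after 20 min RT; AC50 by standard Hill fit.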
Assay [4] can be described thus: Cell Viability - Renal Proximal Tubule (AID 545).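 Note: 0% = DMSO only and -100% = 100 µM tamoxifen; nearly all actives have a fitted effect of over 40% in size.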 To be noted: renal proximal tubule cells viability, primary cells of rat origin; activity change, negative = cytotoxicity: at 91.7 µM (top of the series). In a few lines: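 Luminescent ATP signal (CellTiter-Glo) served as the viability read-out after 40 hr compound exposure of freshly isolated rat proximal tubule cells at 37 °C. Concentration-dependent ATP loss was fitted with the Hill equation to give AC50.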

Assay [5] can be described thus: Cell Viability - LYMP2-001 (AID 921).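 Note: cells exposed to compound for 24 h at 37 °C; 0% = DMSO only and full inhibition = tetraoctylammonium bromide control wells; nearly all actives have a fitted effect of over 70% in size.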 To be noted: LYMP2-001 lymphoblastoid cell viability; series mostly up to 92.2 µM. In a few lines: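 Steps: seed 2500 lymphoblastoid cells/well; 5 hr, 37 C; add compound; 24 hr, 37 C; CellTiter-Glo reagent, 30 min room temperature; read luminescence. Concentration-response modeled by Hill equation for AC50.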
Assay [6] can be described thus: MultiTox-Fluor Cytotoxicity Assay - LYMP1-001 - Live Cells (AID 947).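 Note: 0% = DMSO only and full inhibition = tetraoctylammonium bromide control.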 To be noted: LYMP1-001 lymphoblastoid cells, live-cell protease fluorescence viability; series mostly up to 92.2 µM.
A short description of assay [7]: MultiTox-Fluor Cytotoxicity Assay - LYMP1-002 - Dead Cells (AID 960).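 Note: cells exposed to compound for 16 h at 37 °C; 0% = DMSO and 100% = tetraoctylammonium bromide; nearly all actives have a fitted effect of over 60% in size.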 The note with it: LYMP1-002 lymphoblastoid cells, dead-cell protease fluorescence; series mostly up to 46.1 µM. The method, boiled down: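 Readout: fluorescence at 485/520 from cell-impermeant bis-AAF-R110 cleaved by proteases leaking from damaged cells. LYMP1-002 lymphoblastoid line, 16 hr compound treatment at 37 C, concentration-response in qHTS format; Hill-equation AC50 values.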

The nature of assay [8]: Cell Viability - LYMP1-003 - Assay at 40 hr (AID 964). Note: % is set by controls: 0 for no effect and ±100 for the full control effect; nearly all actives have a fitted effect of over 60% in size. To be noted: LYMP1-003 lymphoblastoid viability; series mostly up to 92.2 µM. The method, boiled down: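 LYMP1-003 lymphoblastoid cells, 2500/well; 5 hr preincubation, 40 hr compound exposure, 37 C; CellTiter-Glo 30 min RT; luminescence; Hill-fit AC50. Positive control tetraoctylammonium bromide.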
Assay [9] in a line: Cell Viability - LYMP2-004 (AID 966).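 Note: cells exposed to compound for 24 h; plate controls were DMSO only for no effect and tetraoctylammonium bromide control for full effect; nearly all actives have a fitted effect of over 65% in size.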 To be noted: LYMP2-004 lymphoblastoid cell viability, qHTS; series mostly up to 92.2 µM. The method, boiled down:
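Luminescent ATP read-out (CellTiter-Glo, 30 min RT) after 24 hr compound exposure at 37 C; 2500 lymphoblastoid cells/well, complete medium. Decrease in ATP = cytotoxicity; AC50 from standard Hill model.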

Assay [10] is described as follows: Cell Viability - LYMP2-009 (AID 968).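 Note: cells exposed to compound for 24 h at 37 °C; 0% = DMSO alone and the full-kill end = tetraoctylammonium bromide at 92 µM; nearly all actives have a fitted effect of over 55% in size.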 The note with it: LYMP2-009 lymphoblastoid cell viability; series mostly up to 92.2 µM.
A short description of assay [11]: Cell Viability - LYMP2-015 (AID 971).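 Note: cells exposed to compound for 24 h; 0% = DMSO only and full effect = 92 µM tetraoctylammonium bromide; nearly all actives have a fitted effect of over 55% in size.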 To be noted: LYMP2-015 lymphoblastoid cell viability; series mostly up to 92.2 µM. The method, boiled down: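 qHTS cytotoxicity: 2500 cells/well, 5 hr 37 C, compound 24 hr 37 C, CellTiter-Glo 30 min RT, luminescence. Loss of ATP = toxicity; AC50 via standard Hill fit.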
Assay [12] can be described thus: Cell Viability - LYMP2-017 (AID 972).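 Note: cells exposed to compound for 24 hours at 37 °C; % is set by controls: 0 for no effect and ±100 for the full control effect; nearly all actives have a fitted effect of over 55% in size.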 To be noted: LYMP2-017 lymphoblastoid cell viability; series mostly up to 92.2 µM. The method, boiled down:
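Luminescent ATP read-out (CellTiter-Glo, 30 min RT) reports viable cell number. Cells: human lymphoblastoid line, 2500 per well, 5 hr preincubation, 24 hr compound exposure at 37 C. AC50 is derived from qHTS concentration-response data using the standard Hill model.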

Assay [13] is described as follows: Cell Viability - LYMP2-019 (AID 973).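 Note: cells exposed to compound for 24 h at 37 °C; 0% = DMSO alone and full effect = 92 µM tetraoctylammonium bromide; nearly all actives have a fitted effect of over 55% in size.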 To be noted: LYMP2-019 lymphoblastoid cell line viability; series mostly up to 92.2 µM. The method, boiled down:
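qHTS, 1536-well; 2500 cells/well; 5 hr pre-incubation, 24 hr compound exposure, 37 C; CellTiter-Glo added, 30 min RT; luminescence read; AC50 via standard Hill equation.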

Assay [14] is described as follows: Cell Viability - LYMP2-010 (AID 981). To be noted: LYMP2-010 lymphoblastoid cell viability, qHTS; series mostly up to 92.2 µM. In a few lines: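 qHTS cytotoxicity, 1536-well: 2500 cells/well, 5 hr settle, 24 hr compound at 37 C, CellTiter-Glo 30 min RT, luminescence read. Decrease in ATP = toxicity; AC50 via standard Hill equation. Positive control tetraoctylammonium bromide.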

Assay [15] is described as follows: qHTS assay for small molecule agonists of retinoid X receptor alpha signaling (AID 588544; calls by dose curve). To be noted: HEK293T RXRa-UAS-bla, beta-lactamase reporter, 18 h; 530 nm emission.
Assay [16] addresses Retinoic acid receptor RXR-alpha (Homo sapiens) (UniProt P19793). Described as above. To be noted: HEK293T RXRa-UAS-bla, beta-lactamase reporter, 18 h; series mostly up to 76.7 µM.
A short description of assay [17]: qHTS assay for small molecule agonists of the antioxidant response element (ARE) signaling pathway measured by Nrf2-dependant transcriptional activity (AID 720636; active = well fitted curve in the direction sought with a large enough effect in the repeat runs; an effect the other way counts as inactive or inconclusive;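 note: HepG2 cells with an ARE-driven luciferase reporter; % of control where 0% means no effect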). To be noted: ARE-luc HepG2, Nrf2 luciferase reporter, 16 h; series mostly up to 92.4 µM. The method, boiled down:
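Nrf2-dependent transcription is measured in ARE-luc HepG2 cells: compound is applied for 16 hr at 37 C after a 6 hr attachment period, and luciferase activity is quantified by luminescence using ONE-Glo.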

The target of assay [18] is Nuclear receptor subfamily 1 group I member 2 (Rattus norvegicus) (UniProt Q9R1A7). Put plainly: qHTS assay for small molecule activators of the rat pregnane X receptor (rPXR) signaling pathway (AID 651751; call rule not given here; note: 0% is about no effect). The note with it: rPXR reporter cells, luciferase (One-Glo), 24 h.
Chain of Nuclear receptor subfamily 1 group I member 2 (Rattus norvegicus) (Q9R1A7 whole entry, looked up): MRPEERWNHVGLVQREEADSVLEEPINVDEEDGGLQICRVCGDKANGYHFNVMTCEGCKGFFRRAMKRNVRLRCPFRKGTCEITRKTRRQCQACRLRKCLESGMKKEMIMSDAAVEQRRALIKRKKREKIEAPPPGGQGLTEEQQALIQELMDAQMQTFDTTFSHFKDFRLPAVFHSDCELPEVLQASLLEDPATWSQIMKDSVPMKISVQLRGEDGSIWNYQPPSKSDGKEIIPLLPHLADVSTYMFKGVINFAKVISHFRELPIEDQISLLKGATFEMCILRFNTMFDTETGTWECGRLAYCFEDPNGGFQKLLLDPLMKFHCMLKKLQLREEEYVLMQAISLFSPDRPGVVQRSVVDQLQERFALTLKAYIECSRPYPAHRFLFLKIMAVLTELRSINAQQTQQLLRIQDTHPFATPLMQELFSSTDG
The target in assay [19] is Thyroid hormone receptor beta (Homo sapiens) (UniProt P10828). As to the kind of experiment: qHTS assay for small molecule antagonists of thyroid hormone receptor beta signaling (AID 588547; active = well fitted inhibition curve with a large enough effect in the signal ratio, with a control signal flat, not every such curve was filed as active; the % refers to the signal ratio;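 note: cells stimulated with 0.4 nM T3 agonist during compound exposure; % is set by controls: 0 for no effect and ±100 for the full control effect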). The note with it: TR-UAS-bla HEK293, beta-lactamase ratio, antagonist mode, 18 h. In a few lines:
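TR-UAS-bla GripTite HEK293 cells in 2% charcoal/dextran FBS medium were preincubated 4 h at 37 C, given compound (0.59 nM to 92 uM) plus 0.4 nM T3 (final) for 18 h, then CCF4 for 2 h at RT; Hill fit gave IC50.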

A short description of assay [20]: qHTS assay for small molecule disruptors of the mitochondrial membrane potential - 5 hr assay (AID 651755; calls by dose curve; note: nearly all actives have a fitted effect of over 40% in size; note: potency is the fitted concentration of half-maximal effect). The note with it: JC-1-type ratio dye; series mostly up to 92.2 µM. In a few lines:
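Seed HepG2 overnight, add compound, incubate 5 hr at 37C and 5% CO2, stain 30 min with Mito-MPS, then measure monomer (490/535 nm) and aggregate (540/590 nm) fluorescence.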

The structures appear in SMILES notation. “And” between values parts separate entries of the source, which are not always exact repeats. Identical values can stand only once. Results filed as inconclusive are left out. The source made the active and inactive calls. Unless noted, calls come from the whole dose curve; as a rule, active = well fitted curve in the direction sought with a large enough effect; inconclusive = small, poorly fitted or top-dose-only effect, or another doubt; inactive = no such curve, though single readings can be large; an effect the other way counts as inactive or inconclusive.

Chain of Retinoic acid receptor RXR-alpha (Homo sapiens) (P19793 whole entry, looked up): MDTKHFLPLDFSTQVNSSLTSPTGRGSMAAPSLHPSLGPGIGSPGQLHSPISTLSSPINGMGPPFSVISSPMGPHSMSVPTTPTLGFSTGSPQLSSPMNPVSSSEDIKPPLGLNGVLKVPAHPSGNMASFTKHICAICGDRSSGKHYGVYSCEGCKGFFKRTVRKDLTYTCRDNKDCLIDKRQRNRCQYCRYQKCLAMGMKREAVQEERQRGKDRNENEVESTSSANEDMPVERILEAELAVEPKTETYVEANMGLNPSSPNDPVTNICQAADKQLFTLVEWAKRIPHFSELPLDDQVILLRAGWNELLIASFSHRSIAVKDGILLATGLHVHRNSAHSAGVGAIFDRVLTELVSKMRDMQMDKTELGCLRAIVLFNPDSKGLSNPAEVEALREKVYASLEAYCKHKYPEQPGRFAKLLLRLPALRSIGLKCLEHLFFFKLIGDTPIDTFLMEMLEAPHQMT
Chain of Thyroid hormone receptor beta (Homo sapiens) (P10828 whole entry, looked up): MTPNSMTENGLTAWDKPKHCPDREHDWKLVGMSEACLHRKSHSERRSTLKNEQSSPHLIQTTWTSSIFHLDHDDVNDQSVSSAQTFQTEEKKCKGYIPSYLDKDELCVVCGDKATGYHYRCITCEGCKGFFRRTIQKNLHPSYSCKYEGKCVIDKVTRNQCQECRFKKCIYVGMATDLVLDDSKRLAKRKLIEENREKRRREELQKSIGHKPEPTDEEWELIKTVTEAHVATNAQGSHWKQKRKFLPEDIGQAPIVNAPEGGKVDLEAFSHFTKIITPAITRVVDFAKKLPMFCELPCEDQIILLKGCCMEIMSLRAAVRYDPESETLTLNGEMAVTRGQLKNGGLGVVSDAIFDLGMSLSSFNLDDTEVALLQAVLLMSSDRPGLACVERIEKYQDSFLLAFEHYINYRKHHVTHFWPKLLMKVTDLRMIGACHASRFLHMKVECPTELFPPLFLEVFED

Turning to `Brc1ccc(-c2ccccc2)cc1`, the Potency in [1] was > 92 µM (inactive). The activity change, negative = cytotoxicity in assay [2] was -19.3% (inactive). Besides, the Potency result in assay [3], in assay [4], in [5], in assay [6], in assay [7] and in assay [8] was “inactive” throughout. Moreover, the Potency entry in assay [9], in assay [10], in assay [11], in assay [12], in [13] and in [14] was “inactive” each time. Also, the Potency entry in [16] and in [17] was “inactive” in each case. The max response was 4.33% in assay [15] and 1.6% (inactive) in assay [18].

With `Nc1ccc(N=Nc2ccccc2)c(N)c1`, the Potency in assay [1] is > 92 µM (inactive); in assay [20], 10.6 µM (active). The Potency entry in assay [3], in assay [4], in assay [5], in assay [6], in [7] and in assay [8] was “inactive” throughout. The Potency result in [9], in assay [10], in [11], in assay [12], in [13] and in [14] was “inactive” each time. In [16], the Potency entry was “inactive”. For the same molecule, in assay [15], the max response amounted to 0.404%. Further, the activity change % (negative = inhibition) in assay [19] is 1.36% (inactive).

Take `C=CC1CO1` (stereo not drawn): the Potency in assay [1] was > 92 µM (inactive). For the same molecule, the activity change, negative = cytotoxicity in assay [2] was 2.77% (inactive). In addition, the Potency result in assay [3], in assay [4], in assay [5], in assay [6], in [7] and in assay [8] was “inactive” throughout. Also, the Potency result in assay [9], in assay [10], in assay [11], in assay [12], in assay [13] and in assay [14] was “inactive” in each case. For the same molecule, the Potency result in [16], in [20] and in [17] was “inactive” throughout. The max response in [15] was -16.9%; in assay [18] it was 4.12% (inactive). Besides, the activity change % (negative = inhibition) in assay [19] is 4.27% (inactive).

Regarding `CCCCCCCCC1CO1` (stereo not drawn), the Potency in [1] was > 92 µM (inactive). Besides, the activity change, negative = cytotoxicity in assay [2] was -1.38% (inactive). The Potency result in assay [3], in assay [4], in [5], in assay [7], in assay [8] and in [9] was “inactive” in each case. The Potency result in assay [10], in assay [11], in assay [12], in assay [13], in [14] and in assay [16] was “inactive” in each case. Moreover, the Potency result in [20] and in assay [17] was “inactive” throughout. The max response in [15] was -17.5%; in [18], -2.96% (inactive). For the same molecule, the activity change % (negative = inhibition) in assay [19] was 2.22% (inactive).

In the case of `Cc1ccc(S(N)(=O)=O)cc1`, in [1], the Potency is > 92 µM (inactive). Moreover, the activity change, negative = cytotoxicity in [2] is -12.6% (inactive). For the same molecule, the Potency result in assay [3], in assay [4], in assay [5], in [6], in assay [7] and in [8] was “inactive” throughout. Besides, the Potency result in assay [9], in [10], in [11], in [12], in [13] and in [14] was “inactive” in each case. In addition, the Potency entry in assay [16], in assay [20] and in assay [17] was “inactive” in each case. Also, the max response in assay [15] is -3.23% and -4.03%; in [18] it was -1.87% (inactive) and 3.62% (inactive). Moreover, in assay [19], the activity change % (negative = inhibition) is 17.3% (inactive) and -1.91% (inactive).

`NC(=O)c1ccc([N+](=O)[O-])cc1`: the Potency in [1] was > 92 µM (inactive). Moreover, the activity change, negative = cytotoxicity in assay [2] was 4.68% (inactive). The Potency result in [3], in assay [4], in [5], in assay [7], in assay [8] and in assay [9] was “inactive” each time. The Potency entry in assay [10], in [11], in assay [12], in assay [13], in [14] and in assay [16] was “inactive” each time. The Potency result in assay [20] and in [17] was “inactive” each time. In addition, the max response was -9.87% in assay [15] and -2.18% (inactive) in assay [18]. The activity change % (negative = inhibition) in [19] is -17.4% (inactive).
